# Assay results as given in PubChem BioAssay AID485297 (National Center for Advancing Translational Sciences (NCATS), 2010).
# Among all 320,000 compounds or so, about 9,100 (2.8%) were called active. Where a call stands in place of a potency, no number is given. Not shown: some 3% with an inconclusive outcome. Calls come from the whole dose curve; as a rule, active = well fitted activation curve with a large enough effect; inconclusive = small, poorly fitted or top-dose-only effect; inactive = no such curve, though single readings can be large or run the other way. The sample as a whole holds a higher share of actives than the screen did.
# Experiment: qHTS Assay for Rab9 Promoter Activators; note: nearly all actives have a fitted effect of over 60% in size
# Settings: Huh7 Rab9 promoter-luciferase reporter, luminescence, 24 h; series mostly up to 9.22 µM
# How it was run: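 Luminescence from Amplite-detected luciferase (10 minutes, ambient) reports Rab9 promoter activation. Before that, stable Rab9-luciferase Huh7 cells (1500/well, reduced-serum OP-MEM I plus 10% FBS) were exposed to compound for 24 hours at 37C.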
# Potency is the fitted concentration of half-maximal effect.
row,Structure (SMILES),Potency
1,CC(NC(=O)CN(C)S(=O)(=O)c1ccc(F)cc1)C1CC2CCC1C2 (configuration not stated),inactive
2,CC(=O)NCc1ccc(-c2csc(NC(=O)CCCc3nc4ccccc4c(=O)[nH]3)n2)cc1,inactive
3,COC(=O)Cc1ccc(OCC(=O)NC2CCCC2)cc1,inactive
4,Cc1ccc(NC(=O)CN2CCC(C(N)=O)CC2)cc1[N+](=O)[O-],inactive
5,C=CCN(CC=C)C(=O)CN1C(=O)c2ccccc2C1=O,inactive
6,COc1cccc(/C=C2\C=C(c3ccc(C)cc3)OC2=O)c1OC(C)=O,inactive
7,Cc1ccc(C(=O)NNC(=O)c2cc3cc4ccccc4nc3s2)cc1,inactive
8,C(=N\Nc1ccc2ccccc2n1)/c1ccc2c(c1)OCO2,0.1 µM (active)
9,O=c1oc(-c2ccco2)nc2sc3c(c12)CCCCC3,3.55 µM (active)
10,O=C(CSc1nnc(-c2ccc([N+](=O)[O-])cc2)o1)Nc1ccccn1,0.398 µM (active)
11,O=C1/C(=C/c2ccc3c(c2)OCO3)CCC/C1=C\c1ccc2c(c1)OCO2,inactive
12,CC(C)(C)C(=O)Nc1ccc(-c2cn3cccnc3n2)cc1,3.98 µM (active)
13,Cn1nc(-c2ccccc2)c2cc([N+](=O)[O-])ccc21,inactive
14,O=C(O)c1ccc(N=NN2CCOCC2)cc1,inactive
15,COc1ccc(NC(=O)c2sc(N)nc2-c2ccccc2)cc1,inactive
16,Cc1noc(C)c1C(=O)NCC1COc2ccccc2O1 (configuration not stated),inactive
17,CC(=O)Nc1cccc(C(=O)OCC(=O)c2ccc3c(c2)OCO3)c1,0.0891 µM (active)
18,CN1CCN(S(=O)(=O)c2cccc(C(=O)Nc3sccc3C#N)c2)CC1,inactive
19,COCCN1CCN(C(=O)c2cc(COc3ccc(F)cc3Cl)on2)CC1,inactive
20,Clc1cccc(Cl)c1Cn1nnc(-c2cccs2)n1,2.82 µM (active)
21,Cc1nonc1NC(=O)c1oc2ccccc2c1C,inactive
22,O=C(N/N=C/c1cccc([N+](=O)[O-])c1)C1CC(=O)N(c2ccc(Br)cc2)C1 (configuration not stated),inactive
23,Cc1ccc(C(=O)O/N=C(\N)c2ccccn2)cc1Cl,3.16 µM (active)

row,Structure (SMILES),Potency
1,COc1ccc(-c2noc(CCCC(=O)NC3CCCC3)n2)cc1OC,inactive
2,CCOCC(=O)NCc1ccc2c(c1)cc(C)n2C,inactive
3,CCCN(CC(=O)Nc1ccccc1C)C(=O)c1ccc2[nH]c3c(c2c1)CC(C)CC3 (configuration not stated),inactive
4,Cc1ccc(-n2cc3ccc([N+](=O)[O-])cc3n2)cc1,0.355 µM (active)
5,COCC(C)NC(=O)c1ccc(-n2nc(C(F)(F)F)cc2-c2cccs2)cc1 (configuration not stated),inactive
6,N#Cc1nc(Cc2ccccc2)oc1NCCc1ccccc1,3.16 µM (active)
7,O=C(Nc1ccccc1)N1CCC(C(=O)N2CCN(Cc3ccccc3)CC2)CC1,inactive
8,O=C(CCNC(=O)c1ccc(Br)cc1)NCC(c1ccco1)N1CCCCC1 (configuration not stated),inactive
9,CC1CCCN(C(=O)c2cc(-c3ccco3)nc3ccccc23)C1 (configuration not stated),inactive
10,CCc1noc(C)c1C(=O)Nc1nc2ccc(OC)cc2s1,inactive
11,O=C(/C=C/c1ccc2c(c1)OCO2)NCc1cn2cc(Cl)ccc2n1,inactive
12,O=C(Nc1ccccc1Cl)c1ccc2nsnc2c1,2.51 µM (active)
13,CCN(CC(=O)Nc1ccccc1OC)C(=O)CC1CC2CCC1C2 (configuration not stated),inactive
14,O=C(CNC(=O)c1cc2c(s1)CCC2)Nc1ccccc1Br,inactive
15,CN(Cc1ccccc1)C(=O)CSc1nc2ccccc2[nH]1,inactive
16,COc1ccc(-c2nc3n(c2Br)CCC3)cc1,2.51 µM (active)
17,N#Cc1c(NC(=O)C2CCCO2)sc2c1CCCCC2 (configuration not stated),2.24 µM (active)
18,COc1ccc(NC(=O)c2ccc(C#CC(C)(C)O)cc2)cc1,inactive
19,COc1cccc(C2=CC(=O)C[C@H](c3ccc(F)cc3)C2)c1OC,inactive
20,C=CCn1c(CCNC(=O)c2cccs2)n[nH]c1=S,inactive
21,CCOc1ccc(-c2nnc(-c3ccco3)o2)cc1,0.355 µM (active)
22,CNC(=O)C1CC(=O)N(c2ccc(OCC(=O)Nc3ccccc3C)cc2)C1 (configuration not stated),inactive
23,O=C(OCc1ccc(Br)cc1)c1cccc(-c2nnc(-c3ccccc3)o2)c1,3.55 µM (active)

row,Structure (SMILES),Potency
1,COCCn1c(C)cc(C(=O)CSc2nnc(C3CC3)n2C2CC2)c1C,inactive
2,Cc1nc(-c2ccc(NC(=O)c3cccs3)cc2)cs1,0.398 µM (active)
3,CS(=O)(=O)N1CCN(c2cccc(Cl)n2)CC1,inactive
4,Cc1ccc(C(=O)Cn2cccn2)cc1,inactive
5,CCOc1ccccc1NC(=O)NC1CCCCCCC1,inactive
6,Cc1ccc(Nc2nnc(SC(C)C(=O)NC3CC3)s2)cc1 (configuration not stated),inactive
7,CN(C)/C=C(/C(=O)c1ccc(Cl)c(Cl)c1)c1nnnn1-c1ccccc1,inactive
8,O=C(Nc1ccccc1N1CCCCC1)c1ccc2nccnc2c1,inactive
9,CCN(c1ccccc1)S(=O)(=O)c1ccc(OCC(=O)N2CCCC2)cc1,inactive
10,COc1ccc(-c2csc(NC3OC(=O)c4ccccc43)n2)cc1 (configuration not stated),inactive
11,O=c1ccc(S(=O)(=O)N2CCCC2)cn1Cc1nc(-c2ccccc2)no1,inactive
12,COc1ccc(Cl)cc1NC(=O)CN(C)CC(=O)Nc1ccc2c(c1)OCO2,inactive
13,CC(C)(C)c1nnc(N/N=C/c2ccc(O)cc2)n(N)c1=O,inactive
14,CCOc1ccc(C(=O)NCC(=O)N2CCN(c3ccc(C(F)(F)F)cn3)CC2)cc1,inactive
15,COc1ccc(C(=O)NCc2nnc(SCCOc3ccccc3)n2C)cc1,inactive
16,Cc1sc2ncnc(SCC(=O)Nc3ccc(CN4CCCC4)cc3)c2c1C,inactive
17,O=C(CCc1nc(-c2ccccc2)no1)Nc1cccc(C(=O)NC2CC2)c1,inactive
18,CCCCn1c(N)c(N(CCC(C)C)C(=O)COC(=O)c2ccc(CC)cc2)c(=O)[nH]c1=O,inactive
19,CCOC(=O)Cn1nnnc1C,inactive
20,Cc1ccc(C(=O)CNc2ccc(F)cc2)cc1,inactive
21,CCOc1cc(CNCCN(C)C)c(Cl)cc1OCC(=O)NCCc1ccccc1,inactive
22,COc1cccc(-c2cc(C(=O)N3CCN(c4ccccc4OC)CC3)no2)c1,inactive
23,CC(C)OC(=O)c1sc2nc3c(cc2c1N)C(=O)CCC3,3.55 µM (active)

row,Structure (SMILES),Potency
1,Cc1ccc(S(=O)(=O)N(NC2=NS(=O)(=O)c3ccccc32)C(=O)c2ccccc2)cc1,inactive
2,Cc1c(C(=O)Nc2cccc(-c3nnc4n3CCCCC4)c2)oc2ccccc12,inactive
3,COc1ccc(Oc2c(Cl)cnn(-c3ccccc3)c2=O)cc1,inactive
4,O=C(/C=C/c1ccco1)Nc1ccc(Oc2ccccc2)cc1,3.98 µM (active)
5,CCOC(=O)c1cn[nH]c1NC(=S)Nc1ccccc1,1.12 µM (active)
6,COc1ccc(/C=C2\SC(=O)N(CCC(=O)NCCCn3ccnc3)C2=O)cc1,inactive
7,Cc1ccc2oc(=O)c3cnn(CC(=O)N(Cc4ccco4)C4CCCCC4)c3c2c1,inactive
8,COc1cc(OC)c(NS(=O)(=O)c2cn(C)cn2)cc1Cl,inactive
9,O=C(OC1CCCCC1=O)c1cccc(S(=O)(=O)NCc2ccccc2)c1 (configuration not stated),inactive
10,O=C(CN1CCCCC1)NC(=O)Nc1ccccc1F,inactive
11,c1cnc(Nc2nc(-c3ccc4ccccc4c3)cs2)nc1,0.282 µM (active)
12,CC(=O)Nc1ccc(-c2csc(NC=C3C(=O)OC(C)(C)OC3=O)n2)cc1,inactive
13,O=[N+]([O-])c1ccccc1SNc1ccccn1,inactive
14,O=C(Nc1ccc(C(=O)N2CCCCC2)cc1)c1cccc([N+](=O)[O-])c1,inactive
15,CCOc1ccc(NC(=S)N2CCC(NC(=O)c3ccccc3)CC2)cc1,inactive
16,COc1ccc2c(c1OC)C(=O)c1ccccc1C2=O,3.98 µM (active)
17,O=C(CSc1nc2ccccc2[nH]1)c1cccs1,2 µM (active)
18,O=C(Nn1cnc2ccccc2c1=O)c1ccccc1,inactive
19,CCn1nc(C(=O)NNC(=O)C2CSC3(C)CCC(=O)N23)c2ccccc2c1=O (configuration not stated),inactive
20,O=c1c(-c2ccccc2)coc2c(CN3CCOCC3)c(O)ccc12,inactive
21,COc1ccc([C@H]2CC(=O)C=C(/C=C/c3ccc(Cl)cc3)C2)cc1,inactive
22,NS(=O)(=O)c1ccccc1NC(=O)c1c(O)c2ccccc2[nH]c1=O,0.447 µM (active)
23,Cc1cc(/C=C2/C(=N)N3C(=NC2=O)SN=C3S(C)(=O)=O)c(C)n1-c1ccccc1,3.55 µM (active)

row,Structure (SMILES),Potency
1,CCOc1ccc(NC(=O)CN(C)C(=O)c2cccc(S(=O)(=O)N3CCCC3)c2)cc1OCC,inactive
2,COc1ccccc1-c1oc2ccccc2c1C#CCCCCO,inactive
3,CCOc1ccc(NC(=O)CN(C)C(=O)Cc2sc(C)nc2-c2ccc(F)cc2)cc1OCC,inactive
4,COc1cc(OC)cc(C(=O)NNC(=O)CCOc2ccccc2OC)c1,inactive
5,CC(=O)Nc1ccc(NC(=O)COC(=O)c2ccccc2C(=O)c2ccccc2)cc1,inactive
6,CCOc1ccc(NC(=O)CN(C)C(=O)CCSc2ccc(F)cc2)cc1OCC,inactive
7,CC(C)CCN1CCC(C)(NC(=O)c2ccccc2)C1=O (configuration not stated),inactive
8,Cn1nc(-c2ccccc2)c(-c2nc(-c3ccc(Cl)cc3)no2)c1Cl,inactive
9,O=C(CSc1nc2ccccc2c(=O)n1-c1ccc(F)cc1)NC1CC1,inactive
10,COc1cc(OC)cc(-c2c(-c3cccs3)c3cc(-c4ccc(OC)nc4)ccc3n2C)c1,inactive
11,COc1ccc(C(=O)Nc2ccccc2C(=O)NCc2ccco2)cc1,inactive
12,S=C(NCc1ccc(Cl)cc1)NC1CCCCC1,inactive
13,CC(C)CN(C(=O)CSc1ncnc2sccc12)C1CCS(=O)(=O)C1 (configuration not stated),inactive
14,COc1ccc(-c2noc(CN(C)S(=O)(=O)c3ccc(C)cc3)n2)cc1,inactive
15,COc1ccc(CN(Cc2ccco2)S(=O)(=O)c2ccc(S(=O)(=O)N3CCCC3)cc2)cc1,inactive
16,CC(C)(C)c1ccc(/C=C/C(=O)Nc2ncccn2)cc1,3.98 µM (active)
17,COc1ccc(C(=O)CSc2nc(C)cc(C)n2)cc1[N+](=O)[O-],inactive
18,O=C(CN1CCN(c2ccccn2)CC1)N1CCc2ccccc21,inactive
19,Cc1ccc(S(=O)(=O)N2CC(O)C[C@H]2C(=O)OCC(=O)Nc2ccc(N3CCOCC3)cc2)cc1C (some centres not stated),inactive
20,CC(C)C(=O)OCC(=O)Nc1ccc2c(c1)CCC2,inactive
